About 83,000 compounds went through this panel and 20% of them were active in at least one assay; those are over-represented in the sample as a whole.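 Each cell line was grown in a 96-well plate and treated with one concentration of compound for 48 hours. Values below 10 were considered active.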 Values without a mark were called inactive. Active and inactive are the calls of the source.
tested on: T-47D breast; assay: NCI-60 one-dose screen, 48 h (100 = growth as untreated, 0 = no growth, -100 = all killed); settings: 10 µM unless noted

**Q.** How did the growth turn out when `Cc1cc(Nc2nc(SCc3ccc(C(=O)Nc4ccc(F)cc4N)cc3)nn3cccc23)n[nH]1` was run?
**A.** 62.1%

**Q.** How did the growth turn out when `Oc1c(CCl)cc(Cl)cc1Cc1cc(Cl)cc(Cc2cc(Cl)cc(CCl)c2O)c1O` was run?
**A.** 22.1%

**Q.** `COc1ccc(C2N(c3cc(OC)c(OC)c(OC)c3)C(=O)C2(F)F)cc1F` (centres undefined) was tested. Which growth did it give?
**A.** 65.7%

**Q.** `COc1cc2c(cc1OC)C(Sc1ccc(Cl)cc1)c1c(nc(N)c(C#N)c1N)O2` (centres undefined) was tested. Which growth did it give?
**A.** -3.7% (active)

Reference: PubChem BioAssay (NCI)
